# Reference: PubChem BioAssay (EPA / NIEHS)
# The source made the active and inactive calls. The calls were made as follows: active = hit-call score of the fitted dose curve at least 0.9, where 1 is the maximum; inactive = score below 0.9.
# Assay: IUF_NPC2c_oligodendrocyte_migration_120hr: Leibniz Research Institute for Environmental Medicine (IUF) 120-hour Neural Progenitor Cell Migration Assay for Oligodendrocyte Migration (NPC2c) (AID 2284297)
# Experimental: IUF_NPC2-5 is a cell-based, multiplexed assay that uses hNPC, a human primary neural progenitor cells, with measurements taken at 72 or 120 hours after chemical dosing in a 96-well plate. Human neural progenitor cells (hNPC) are generated from human fetal brain cortex at gestational week (GW) 16-19. In the neural progenitor cell migration and differentiation assay (NPC2-5), hNPCs grown as spheres are plated on an extracellular matrix and migrate and differentiate out of the sphere core. The processes radial glia migration, neuronal and oligodendrocyte migration as well as neuronal differentiation, neuronal morphology and oligodendrocyte differentiation are studied using automated phase contrast imaging and automated fluorescence imaging in combination with high content image analysis. In parallel, the cell viability is assessed using an alamar blue viability assay and the cytotoxicity using a lactate dehydrogenase dependent membrane integrity assay.IUF_NPC2b_oligodendrocyte_migration_120hr is one of 12 assay components measured from the IUF_NPC2-5 assay. Oligodendrocyte migration distance at 120 hr is the mean distance of all oligodendrocytes from the edge of the sphere core to each individual oligodendrocyte (see IUF_NPC5_oligodendrocyte_differentiation_120hr). Oligodendrocyte migration is normalized to radial glia migration distance at 120 hr.Data from the IUF_NPC2c_oligodendrocyte_migration_120hr component was analyzed at the endpoint IUF_NPC2c_oligodendrocyte_migration_120hr in the positive analysis fitting direction relative to DMSO as the negative control and baseline of activity. Using a type of migration reporter, gain or loss-of-signal activity can be used to understand developmental effects.
# Culture protocol: After the cell expansion period the cells are cultured for up to four weeks in which they are passaged every week as described in 3.6. Between one to three days after passaging spheres at a size of 0.3 mm are picked for the test method. For the assessment of neural progenitor cell migration and differentiation, the spheres are plated on poly-D-lysine/laminin coated 96-well flat bottom plates in differentiation medium (N2) to initiate migration and differentiation. Thereby one 0.3 mm big sphere is plated in the middle of a well. The differentiation medium consists of DMEM and Ham's F12 at a ratio of 3 to 1 supplemented with 1% N2 and 1% penicillin and streptomycin. Within 5 days NPCs radially migrate out of the sphere core and differentiate into radial glia cells (nestin positive), neurons (TUBB3 positive), oligodendrocytes (O4 positive) and astrocytes (GFAP positive). Cultivation during the test method is performed at 37C and 5% CO2 at a ph of 7.2-7.6.Exposure: 0.3 mm big hNPC are plated in the already prepared test conditions. Exposure starts at day 0 of differentiation and is continued over five days of differentiation until the experiment is terminated. Cells are fed with fresh medium at day 3 of differentiation. Therefore, half of the test condition solution (e.g. solvent control or compound dilution) is replaced by freshly prepared test condition solution.Test Method: Migration distance and cytotoxicity is determined after 72 hours based on brightfield images of each well. The assay is terminated by the assessment of cell viability and cytotoxicity as well as cell fixation after 120 h. Immunocytochemistry is performed for Hoechst positive nuclei, TUBB3 positive neurons and O4 positive oligodendrocytes. On the ICC images, migration after 120 hours, neuronal and oligodendrocyte number, neuronal morphology and neuron/oligodendrocyte specific migration is assessed. immunocytochemical staining (ICC) generates an image for each sphere. The plates are scanned using an automated high content imaging device and all nuclei and their positions are determined automatically based on their intensity and size. Images are imported to the Omnisphero software to run the image analysis that measures the following endpoints. […]
Compound,outcome,AC50
F,inactive,
CCCCCC(C)(CC)C(=O)NC (stereo unspecified),inactive,
C[C@@H]1CCO[C@H]2Cn3cc(C(=O)NCc4ccc(F)cc4F)c(=O)c(O)c3C(=O)N12,inactive,
CC(C)O,inactive,
CC(=O)N[C@@H](CC(=O)O)C(=O)O,inactive,
CC(=O)OC/N=[N+](\C)[O-],inactive,
BrC1CC(Br)CC(Br)CC(Br)CC(Br)CC(Br)C1 (stereo unspecified),,1.24 µM (active)
Cc1[nH]n(C)c(=O)c1C(=O)c1ccc(C(F)(F)F)cc1S(C)(=O)=O,inactive,
CCCCCC=C(C)C(CC)CCO (stereo unspecified),inactive,
CC(CNC(=S)[S-])NC(=S)[S-].[Zn+2] (stereo unspecified),inactive,
O=C1CC2(CCCC2)CC(=O)N1CCCCN1CCN(c2ncccn2)CC1,inactive,
CC(C)c1nn(C(=O)NC(C)(C)C)c(=O)n1N,inactive,
CCCCOCCOP(=O)(O)OCCOCCCC,inactive,
CCc1ccccc1,inactive,
C[C@@H]1CC[C@@H](C(C)(C)O)[C@H](O)C1,inactive,
CN(C)CCCn1cc(C2=C(c3c[nH]c4ccccc34)C(=O)NC2=O)c2ccccc21,,18.6 µM (active)
